In PubChem BioAssay (NCI):
This is part of a sample that, as a whole, favours compounds with a hit. Of some 79,000 tested, about 15% had one in any assay. Active and inactive are the calls of the source. Cut-off read from the data, not from the text of the source: active = growth inhibition above about 70%; inactive = the rest.

Legend:
[1] = NCI Yeast Anticancer Drug Screen. Data for the wt1 strain (AID 149);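 note: 0% = growth of vehicle-treated wt1 cultures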; conditions: S. cerevisiae wt1 strain (SPY 50644) growth inhibition, stronger effect = higher value
Outline: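 Vehicle-normalised growth inhibition; strain wt1; compound exposure.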

[2] = NCI Yeast Anticancer Drug Screen. Data for the rad50EPP+ strain (AID 151);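 note: 0% = growth of vehicle-treated control cultures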; conditions: S. cerevisiae rad50 mutant strain, stronger effect = higher value
Outline: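 In this screen, rad50EPP+ yeast were exposed to compounds. Growth inhibition was scored against vehicle-treated controls.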

[3] = NCI Yeast Anticancer Drug Screen. Data for the mgt1 strain (AID 153); conditions: S. cerevisiae mgt1 mutant growth inhibition, stronger effect = higher value
Outline: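 mgt1 strain exposed; growth vs vehicle control recorded as inhibition.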

[4] = NCI Yeast Anticancer Drug Screen. Data for the rad50 strain (AID 155);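 note: 0% = growth of vehicle-only cultures of the same strain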; conditions: S. cerevisiae rad50 strain growth inhibition, stronger effect = higher value
Outline: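 A DNA repair-deficient yeast mutant serves as the test organism; compound-induced growth inhibition is calculated against vehicle-treated cells.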

[5] = NCI Yeast Anticancer Drug Screen. Data for the mec2-1 strain (AID 157); conditions: S. cerevisiae mec2-1 strain, stronger effect = higher value
Outline: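 Vehicle-treated cultures served as reference for growth inhibition of compound-exposed mec2-1 yeast.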

[6] = NCI Yeast Anticancer Drug Screen. Data for the rad14 strain (AID 159);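 note: 0% = growth of vehicle-treated control cultures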; conditions: S. cerevisiae rad14 strain growth inhibition, stronger effect = higher value
Outline: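 Vehicle-treated cultures served as the baseline for growth inhibition of a DNA repair-mutant yeast strain exposed to each compound.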

[7] = NCI Yeast Anticancer Drug Screen. Data for the sgs1 mgt1 strain (AID 161);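 note: 0% = growth of cultures given vehicle only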; conditions: S. cerevisiae sgs1 mgt1 strain, stronger effect = higher value
Outline: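 Genetically altered yeast, compound exposure, growth inhibition relative to vehicle.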

[8] = NCI Yeast Anticancer Drug Screen. Data for the CLN2oe strain (AID 163);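 note: 0% = growth of vehicle-only control cultures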; conditions: S. cerevisiae CLN2oe strain, stronger effect = higher value
Outline: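 Inhibition relative to vehicle-treated yeast is reported. Cells: strain with genetic alteration in cell-cycle control, grown with compound.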

[9] = NCI Yeast Anticancer Drug Screen. Data for the cln2 rad14 strain (AID 165);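 note: 0% = growth equal to vehicle treated cultures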; conditions: S. cerevisiae cln2 rad14 strain, stronger effect = higher value
Outline: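 Each compound was tested on cln2 rad14 yeast. Inhibition of growth was calculated against vehicle-exposed controls.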

[10] = NCI Yeast Anticancer Drug Screen. Data for the bub3 strain (AID 167); conditions: S. cerevisiae bub3 mutant strain, stronger effect = higher value
Outline: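 Inhibition values come from growth of compound-treated mutant yeast normalised to vehicle-treated controls.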

[11] = NCI Yeast Anticancer Drug Screen. Data for the wt2 strain (AID 169);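 note: 0% = growth of vehicle-treated yeast cultures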; conditions: S. cerevisiae wt2 strain growth inhibition, stronger effect = higher value
Outline: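 Inhibition of yeast growth was determined after compound treatment, normalised to controls receiving only vehicle.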

[12] = NCI Yeast Anticancer Drug Screen. Data for the mlh1 strain (AID 171);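 note: 0% = growth of vehicle-treated control cultures of the same strain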; conditions: S. cerevisiae mlh1 strain growth inhibition, stronger effect = higher value
Outline: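 Vehicle-normalised growth inhibition of a repair- or checkpoint-altered yeast strain following compound treatment.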

[13] = NCI Yeast Anticancer Drug Screen. Data for the mlh1 rad18 strain (AID 175); conditions: S. cerevisiae mlh1 rad18 strain growth inhibition, stronger effect = higher value
Outline: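 Vehicle-treated cultures served as the reference for growth inhibition in a yeast strain carrying DNA damage repair alterations exposed to each compound.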

[14] = NCI Yeast Anticancer Drug Screen. Data for the rad18 strain (AID 177); conditions: S. cerevisiae rad18 mutant growth inhibition, stronger effect = higher value
Outline: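 Test articles were incubated with altered yeast defective in DNA damage repair. Results are given as inhibition of growth versus vehicle.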

[15] = NCI Yeast Anticancer Drug Screen. Data for the sgs1 strain (AID 173);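 note: 0% = growth of vehicle-only control cultures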; conditions: S. cerevisiae sgs1 mutant, stronger effect = higher value
Outline: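 Screen format: yeast with repair or checkpoint alterations, compound exposure, growth read relative to vehicle.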

[16] = at 5.0 µM (retest, dose inferred, filed as 0.5)
[17] = at 50.0 µM (retest, dose inferred, filed as 5.0)

Measured: growth inhibition

CCc1nc2ccc(N=Nc3c(O)ccc4ccccc34)cc2[nH]1
active: [1]; at 100.0 µM 96% | [2]; at 100.0 µM 93% | [3]; at 100.0 µM 96% | [4]; at 50.0 µM 89% | [4]; at 100.0 µM 95% | [5]; at 50.0 µM 93.2% | [5]; at 100.0 µM 93% | [6]; at 100.0 µM 93% | [7]; at 50.0 µM 92.5% | [8]; at 100.0 µM 95% | [9]; at 50.0 µM 91.9% | [10]; [17] 92% | [10]; at 50.0 µM 92.2% | [10]; at 100.0 µM 95% | [11]; at 100.0 µM 96% | [12]; at 100.0 µM 95% | [13]; at 50.0 µM 90.1% | [14]; at 100.0 µM 95%
inactive: [1]; at 1.2 µM 14% | [1]; at 3.7 µM 10% | [1]; at 11.0 µM 19% | [1]; at 33.0 µM 30% | [2]; at 1.2 µM -5% | [2]; at 3.7 µM 4% | [2]; at 11.0 µM 23% | [2]; at 33.0 µM 63% | [3]; at 1.2 µM 0% | [3]; at 3.7 µM -10% | [3]; at 11.0 µM -6% | [3]; at 33.0 µM -2% | [4]; at 1.2 µM 6% | [4]; at 3.7 µM 6% | [4]; [16] -23% | [4]; at 11.0 µM 8% | [4]; at 33.0 µM 34% | [4]; [17] 25% | [5]; at 1.2 µM 0% | [5]; at 3.7 µM 7% | [5]; [16] -49% | [5]; at 11.0 µM 10% | [5]; at 33.0 µM 21% | [5]; [17] 65% | [6]; at 1.2 µM -15% | [6]; at 3.7 µM -29% | [6]; at 11.0 µM -20% | [6]; at 33.0 µM 32% | [7]; [16] -4% | [7]; [17] 21% | [8]; at 1.2 µM 2% | [8]; at 3.7 µM 1% | [8]; at 11.0 µM -5% | [8]; at 33.0 µM 9% | [9]; [16] 9% | [9]; [17] 41% | [10]; at 1.2 µM -3% | [10]; at 3.7 µM -11% | [10]; [16] -9% | [10]; at 11.0 µM -18% | [10]; at 33.0 µM 13% | [11]; at 1.2 µM -13% | [11]; at 3.7 µM 12% | [11]; at 11.0 µM -5% | [11]; at 33.0 µM 12% | [12]; at 1.2 µM -15% | [12]; at 3.7 µM -10% | [12]; at 11.0 µM -18% | [12]; at 33.0 µM 17% | [13]; [16] -22% | [13]; [17] 46% | [14]; at 1.2 µM -8% | [14]; at 3.7 µM -10% | [14]; at 11.0 µM 1% | [14]; at 33.0 µM 21%

CCOC(=O)c1[nH]c2cccc3c2c1CC(Br)C3=O (stereo unspecified)
inactive: [1]; at 1.2 µM -23% | [1]; at 3.7 µM -5% | [1]; at 11.0 µM -3% | [1]; at 33.0 µM 19% | [1]; at 100.0 µM 60% | [2]; at 1.2 µM -31% | [2]; at 3.7 µM -1% | [2]; at 11.0 µM -12% | [2]; at 33.0 µM 34% | [2]; at 100.0 µM 62% | [3]; at 1.2 µM -33% | [3]; at 3.7 µM 0% | [3]; at 11.0 µM -4% | [3]; at 33.0 µM 67% | [4]; at 1.2 µM -15% | [4]; at 3.7 µM -34% | [4]; [16] 45% | [4]; at 11.0 µM -12% | [4]; at 33.0 µM 57% | [5]; at 1.2 µM -6% | [5]; at 3.7 µM 3% | [5]; [16] 46% | [5]; at 11.0 µM 14% | [6]; at 1.2 µM 0% | [6]; at 3.7 µM -8% | [6]; at 11.0 µM -9% | [6]; at 33.0 µM 4% | [6]; at 100.0 µM 58% | [7]; [16] 66% | [8]; at 1.2 µM -48% | [8]; at 3.7 µM -44% | [8]; at 11.0 µM -69% | [8]; at 33.0 µM -39% | [8]; at 100.0 µM 67% | [9]; [16] 6% | [9]; [17] 60% | [9]; at 50.0 µM 50.6% | [10]; at 1.2 µM -46% | [10]; at 3.7 µM -39% | [10]; [16] 56% | [10]; at 11.0 µM -29% | [10]; at 33.0 µM 32% | [11]; at 1.2 µM -28% | [11]; at 3.7 µM 2% | [15]; at 1.2 µM -8% | [15]; at 3.7 µM 14% | [15]; at 11.0 µM 27% | [15]; at 33.0 µM 68% | [14]; at 1.2 µM -39% | [14]; at 3.7 µM -22% | [14]; at 11.0 µM 2%
active: [3]; at 100.0 µM 88% | [4]; [17] 92% | [4]; at 50.0 µM 89.8% | [4]; at 100.0 µM 76% | [5]; at 33.0 µM 80% | [5]; [17] 96% | [5]; at 50.0 µM 91.3% | [5]; at 100.0 µM 87% | [7]; [17] 96% | [7]; at 50.0 µM 83.3% | [10]; [17] 93% | [10]; at 50.0 µM 76% | [10]; at 100.0 µM 78% | [11]; at 11.0 µM 81% | [11]; at 33.0 µM 97% | [11]; at 100.0 µM 97% | [15]; at 100.0 µM 80% | [13]; [16] 82% | [13]; [17] 96% | [13]; at 50.0 µM 89.4% | [14]; at 33.0 µM 74% | [14]; at 100.0 µM 89%
